The record followed here is PubChem BioAssay (EPA / NIEHS).

Several values for one entry are separate records, joined by “and”; a condition that tells them apart may be missing. Identical values can stand only once. Inconclusive results are not listed. The source holds several records for some structures; these can differ, active in one and inactive in another. Activity calls are given as the source filed them. Rule for the calls, unless noted: active = hit-call score of the fitted dose curve at least 0.9, where 1 is the maximum; inactive = score below 0.9.

The nature of test [1]: BSK_SAg_PBMCCytotoxicity: PBMC Cytotoxicity Assessment in the BioMAP Diversity Plus: SAg Assay (AID 2283093).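 For AC50: PBMC superantigen activated with SEB plus TSST-1 one hour after compound addition.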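 Note: PBMC viability measured as Alamar Blue reduction fluorescence at 546/580 nm; fitted both ways against DMSO so a hit may be loss or gain of signal.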 The conditions noted are these: primary human HUVEC with PBMC. In short, it runs like this: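 Alamar Blue reduction (6 h, 546/580 nm) reports PBMC cytotoxicity after 90 h superantigen activation (SEB, TSST-1; 20 ng/mL final each) with 1 h compound pre-treatment. Gain or loss of signal fitted versus DMSO.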

Read-out in test [2]: Interleukin-8 (IL8), CXCL8 (gene 3576)
The experiment in a line: BSK_SAg_IL8: BioMAP Diversity Plus: SAg Assay for Interleukin-8 (IL8) Biomarker Activity (AID 2283094). The conditions noted are these: primary human HUVEC with PBMC; actives raise or lower the signal. In short, it runs like this:
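Primary human endothelial cells with PBMC, exposed 24 h; IL-8 determined by ELISA, analysed bidirectionally relative to DMSO.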

Test [3] can be described thus: BSK_SAg_Proliferation: Cell Proliferation Assessment in the BioMAP Diversity Plus: SAg Assay (AID 2283095).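 Note: relative cell number as total protein by SRB absorbance in sub-confluent culture.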 The conditions noted are these: primary human HUVEC with PBMC. In short, it runs like this: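 A human primary co-culture of umbilical vein endothelium and blood mononuclear cells receives compound; relative cell number is quantified at 96 h by SRB staining and 560 nm absorbance, with DMSO-referenced bidirectional curve fitting.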

Test [4] is described as follows: BSK_SAg_SRB: Viability Assessment in the BioMAP Diversity Plus: SAg Assay (AID 2283096).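 Note: cells read one day after compound addition; hits may be either gain or loss of signal compared with DMSO.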 To be noted: primary human HUVEC with PBMC. In short, it runs like this: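 This overt-cytotoxicity endpoint quantifies protein in human endothelial/PBMC co-cultures at 24 h using SRB absorbance (560 nm) after trichloroacetic acid fixation. Values reflect signal change from the DMSO negative control, fitted bidirectionally.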

Test [5] addresses human CYP2D6, CYP2D6 (gene 1565) (UniProt P10635). The experiment in a line: NVS_ADME_hCYP2D6: NovaScreen (NVS) CYP450-related Enzyme Activity (ADME) Assay for human CYP2D6 (AID 2283107; active = hit-call score of the fitted dose curve at least 0.9, where 1 is the maximum). The essentials: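 Fluorescence intensity read 1 h post-dosing; insect-cell-expressed recombinant protein with fluorogenic substrate, no cells. Activity is scored as signal loss relative to acetonitrile baseline, first at a single 10 uM concentration in duplicate, then as concentration series for confirmed actives.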

Test [6] deals with human CYP19A1, CYP19A1 (gene 1588) (UniProt P11511). The experiment in a line: NVS_ADME_hCYP19A1: NovaScreen (NVS) CYP450-related Enzyme Activity (ADME) Assay for human CYP19A1 (AID 2283098; active = hit-call score of the fitted dose curve at least 0.9, where 1 is the maximum;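 for AC50: potency for inhibitors seen as loss of fluorescent enzyme signal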). The essentials: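 Compounds were first screened at 10 uM in duplicate against purified enzyme, with a fluorogenic substrate and fluorescence intensity detection after 0.5 h. Inhibition appears as reduced signal against acetonitrile control.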
human CYP19A1, CYP19A1 (gene 1588), sequence (P11511 whole entry, looked up): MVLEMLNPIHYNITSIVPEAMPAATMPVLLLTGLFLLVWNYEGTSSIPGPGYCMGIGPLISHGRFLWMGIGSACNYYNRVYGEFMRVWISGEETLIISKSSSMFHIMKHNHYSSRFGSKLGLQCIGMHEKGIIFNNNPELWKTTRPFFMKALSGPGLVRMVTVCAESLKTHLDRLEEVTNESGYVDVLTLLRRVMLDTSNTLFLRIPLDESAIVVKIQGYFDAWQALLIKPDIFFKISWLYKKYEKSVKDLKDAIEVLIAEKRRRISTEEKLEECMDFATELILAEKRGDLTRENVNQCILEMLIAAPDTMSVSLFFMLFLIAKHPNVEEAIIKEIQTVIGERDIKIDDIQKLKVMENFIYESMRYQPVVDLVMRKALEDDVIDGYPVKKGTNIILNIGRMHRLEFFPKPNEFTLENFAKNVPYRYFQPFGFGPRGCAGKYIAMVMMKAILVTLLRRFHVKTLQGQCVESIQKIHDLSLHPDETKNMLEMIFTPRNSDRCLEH

Test [7] concerns the target human CYP2A6, CYP2A6 (gene 1548) (UniProt P11509). Description: NVS_ADME_hCYP2A6: NovaScreen (NVS) CYP450-related Enzyme Activity (ADME) Assay for human CYP2A6 (AID 2283099; active = hit-call score of the fitted dose curve at least 0.9, where 1 is the maximum). The essentials: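 Insect-cell-expressed human CYP2A6 enzyme activity measured by fluorescence intensity 0.5 hour post-dosing. Compounds screened at 10 uM in duplicate, then hits tested singly in concentration series (max 20 uM); acetonitrile baseline.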

Test [8] has as its target human CYP2B6, CYP2B6 (gene 1555) (UniProt P20813). The experiment in a line: NVS_ADME_hCYP2B6: NovaScreen (NVS) CYP450-related Enzyme Activity (ADME) Assay for human CYP2B6 (AID 2283101; active = hit-call score of the fitted dose curve at least 0.9, where 1 is the maximum). In short, it runs like this:
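Fluorescence-based enzyme activity of recombinant human CYP2B6, measured 1 h post-dose against acetonitrile vehicle baseline. Screened at a single concentration of 10 uM in duplicate before concentration-response follow-up.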

The target of test [9] is human CYP1A1, CYP1A1 (gene 1543) (UniProt P04798). The experiment in a line: NVS_ADME_hCYP1A1: NovaScreen (NVS) CYP450-related Enzyme Activity (ADME) Assay for human CYP1A1 (AID 2283100; active = hit-call score of the fitted dose curve at least 0.9, where 1 is the maximum). In short, it runs like this: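 Read-out: fluorescence intensity from enzymatic turnover of substrate by recombinant CYP1A1, loss of signal indicating inhibition. Incubation 1 h post-dose. Primary single-point 10 uM in duplicate; actives rerun singly with top concentration 20 uM.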
human CYP1A1, CYP1A1 (gene 1543), sequence (P04798 whole entry, looked up): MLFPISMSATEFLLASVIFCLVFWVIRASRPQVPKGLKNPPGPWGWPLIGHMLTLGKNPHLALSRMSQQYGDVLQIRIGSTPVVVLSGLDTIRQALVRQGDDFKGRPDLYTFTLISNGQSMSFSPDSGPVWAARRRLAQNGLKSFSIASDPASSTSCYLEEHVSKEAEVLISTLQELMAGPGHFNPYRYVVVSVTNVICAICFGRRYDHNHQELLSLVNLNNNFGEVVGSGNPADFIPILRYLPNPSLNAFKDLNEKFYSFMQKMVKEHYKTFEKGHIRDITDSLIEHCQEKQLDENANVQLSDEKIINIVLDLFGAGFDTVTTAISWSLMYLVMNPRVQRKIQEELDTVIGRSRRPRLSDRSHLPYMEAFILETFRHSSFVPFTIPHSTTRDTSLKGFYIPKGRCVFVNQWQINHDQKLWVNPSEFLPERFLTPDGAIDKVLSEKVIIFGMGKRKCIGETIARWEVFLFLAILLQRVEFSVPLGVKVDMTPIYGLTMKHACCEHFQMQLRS

Test [10] has as its target human CYP1A2, CYP1A2 (gene 1544) (UniProt P05177). Description: NVS_ADME_hCYP1A2: NovaScreen (NVS) CYP450-related Enzyme Activity (ADME) Assay for human CYP1A2 (AID 2283102; active = hit-call score of the fitted dose curve at least 0.9, where 1 is the maximum;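 for AC50: potency for inhibition since loss of fluorescence marks reduced CYP1A2 activity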). The essentials:
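Fluorescence-intensity enzyme activity read-out, taken 0.5 h post-dosing, using insect-cell-derived recombinant CYP1A2 and specific fluorescent substrate. Acetonitrile served as negative control/baseline. Single-concentration duplicate screen at 10 uM, then concentration-response follow-up.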

human CYP2A6, CYP2A6 (gene 1548), sequence (P11509 whole entry, looked up): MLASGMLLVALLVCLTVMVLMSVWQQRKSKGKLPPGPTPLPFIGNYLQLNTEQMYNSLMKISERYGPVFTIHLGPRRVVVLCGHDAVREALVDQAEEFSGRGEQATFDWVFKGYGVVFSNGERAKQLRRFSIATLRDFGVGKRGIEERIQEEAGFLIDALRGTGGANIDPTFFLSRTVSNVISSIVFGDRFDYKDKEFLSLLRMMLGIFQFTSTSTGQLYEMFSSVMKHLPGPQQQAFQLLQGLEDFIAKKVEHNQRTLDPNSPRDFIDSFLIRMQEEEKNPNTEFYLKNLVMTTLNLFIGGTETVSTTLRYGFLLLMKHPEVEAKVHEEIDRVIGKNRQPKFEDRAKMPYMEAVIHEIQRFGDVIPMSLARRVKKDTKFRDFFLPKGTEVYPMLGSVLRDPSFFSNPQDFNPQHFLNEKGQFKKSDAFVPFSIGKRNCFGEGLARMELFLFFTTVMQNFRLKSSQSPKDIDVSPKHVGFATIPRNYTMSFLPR
human CYP1A2, CYP1A2 (gene 1544), sequence (P05177 whole entry, looked up): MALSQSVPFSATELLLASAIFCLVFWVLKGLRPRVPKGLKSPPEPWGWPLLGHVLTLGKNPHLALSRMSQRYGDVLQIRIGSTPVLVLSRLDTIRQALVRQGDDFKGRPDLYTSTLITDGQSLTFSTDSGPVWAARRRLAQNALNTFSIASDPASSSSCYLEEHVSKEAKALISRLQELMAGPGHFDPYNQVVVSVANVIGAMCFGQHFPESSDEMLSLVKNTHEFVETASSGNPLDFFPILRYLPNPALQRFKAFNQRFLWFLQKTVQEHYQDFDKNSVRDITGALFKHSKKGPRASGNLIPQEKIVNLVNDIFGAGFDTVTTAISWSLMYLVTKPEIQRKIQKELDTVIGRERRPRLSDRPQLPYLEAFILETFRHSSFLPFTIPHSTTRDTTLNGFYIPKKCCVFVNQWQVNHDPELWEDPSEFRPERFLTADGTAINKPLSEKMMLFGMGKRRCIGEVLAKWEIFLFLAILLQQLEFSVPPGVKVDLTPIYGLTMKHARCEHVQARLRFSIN
human CYP2D6, CYP2D6 (gene 1565), sequence (P10635 whole entry, looked up): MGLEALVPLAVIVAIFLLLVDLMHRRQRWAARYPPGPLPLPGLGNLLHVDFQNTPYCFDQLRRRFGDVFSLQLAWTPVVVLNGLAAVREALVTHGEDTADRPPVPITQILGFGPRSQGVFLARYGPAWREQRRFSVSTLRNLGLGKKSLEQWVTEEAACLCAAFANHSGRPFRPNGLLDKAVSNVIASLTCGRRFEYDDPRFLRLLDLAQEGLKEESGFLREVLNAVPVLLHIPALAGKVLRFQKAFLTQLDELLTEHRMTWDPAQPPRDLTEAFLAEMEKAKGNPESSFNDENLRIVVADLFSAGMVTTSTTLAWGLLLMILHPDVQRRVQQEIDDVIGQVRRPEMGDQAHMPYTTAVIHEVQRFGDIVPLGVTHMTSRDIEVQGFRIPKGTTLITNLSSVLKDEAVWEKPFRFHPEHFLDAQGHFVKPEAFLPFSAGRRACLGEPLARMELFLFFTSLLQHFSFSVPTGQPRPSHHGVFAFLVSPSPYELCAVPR
human CYP2B6, CYP2B6 (gene 1555), sequence (P20813 whole entry, looked up): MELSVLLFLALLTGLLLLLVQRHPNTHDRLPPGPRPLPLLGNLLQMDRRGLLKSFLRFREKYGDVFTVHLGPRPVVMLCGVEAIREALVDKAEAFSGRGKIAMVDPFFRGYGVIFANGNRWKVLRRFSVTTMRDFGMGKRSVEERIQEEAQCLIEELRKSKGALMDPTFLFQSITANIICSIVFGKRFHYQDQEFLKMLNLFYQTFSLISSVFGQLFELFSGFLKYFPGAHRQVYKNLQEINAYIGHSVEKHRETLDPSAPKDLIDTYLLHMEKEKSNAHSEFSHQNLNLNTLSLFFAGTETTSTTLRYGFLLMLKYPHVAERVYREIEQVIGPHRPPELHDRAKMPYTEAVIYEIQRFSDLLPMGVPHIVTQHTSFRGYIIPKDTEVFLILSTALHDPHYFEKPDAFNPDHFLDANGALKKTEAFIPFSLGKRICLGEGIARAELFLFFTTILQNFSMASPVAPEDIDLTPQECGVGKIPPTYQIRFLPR

Take `COCC(C)O` (stereo not drawn): the outcome in test [1], in test [2], in test [3] and in [4] was inactive.

What is called AC50 is the midpoint of the concentration-response curve, whichever way the signal moves. On to `NC(=O)N(O)[C@@H]1C=C[C@H](Oc2cccc(Oc3ccc(F)cc3)c2)C1`, for which the outcome in test [1], in [2] and in test [4] was inactive. Moreover, the AC50 was 20 µM (active) in test [3] and 1.16 µM (active) in test [5].

In the case of `CC[C@H](C)[C@@H](C(=O)O)n1sc2ccccc2c1=O`, the outcome in test [1], in test [2], in test [3] and in test [4] was inactive.

In the case of `CCc1ccc(CCOc2ccc(CC3SC(=O)NC3=O)cc2)nc1` (stereo not drawn), the outcome in test [1], in test [2] and in [4] was inactive. Moreover, the AC50 in test [3] is 7.06 µM (active).

Take `CC(C)(C)c1cccc(C(C)(C)C)c1O`: the result in [1], in test [2], in [3] and in test [4] was inactive.

Turning to `CC[C@H](c1ccc(O)cc1)[C@@H](CC)c1ccc(O)cc1`, the AC50 in [1] was 31.1 µM (active); in test [2] it was 20.2 µM (active); in test [3], 19.2 µM (active); in [4], 31.4 µM (active); in test [6], 1.77 µM (active).

Turning to `CCOC(=O)CC(O)(CC(=O)OCC)C(=O)OCC`, the result in test [1], in test [2], in test [3] and in test [4] was inactive.

For `CCCOC(=O)c1ccc(O)cc1`, the outcome in test [1], in test [2], in test [3], in test [4], in test [7] and in test [8] was inactive.

Take `FC(F)(I)C(F)(F)C(F)(F)C(F)(F)C(F)(F)C(F)(F)I`: in [2], the AC50 is 9.66 µM (active) and 45 µM (active) and 41.6 µM (active); the result was inactive. For the same compound, the AC50 in [4] was 28.1 µM (active) [middle of 5 runs].

For `CC(=O)NC1(c2cccc(F)c2)CCN(CC[C@@]2(c3ccc(Cl)c(Cl)c3)CN(c3ccccc3)C(=O)CO2)CC1`, the AC50 in test [1] is 24.7 µM (active); in [2] it was 6.76 µM (active); in test [4] it was 24.6 µM (active); in [5], 2.77 µM (active). Moreover, the outcome in test [3], in test [7] and in [9] was inactive.

Turning to `CC1=C(/C=C/C(C)=C/C=C/C(C)=C/C(=O)O)C(C)(C)CCC1`, the outcome in [1], in test [2], in test [4], in test [7], in test [8] and in [10] was inactive. Moreover, the outcome in [5] was inactive. The figures for the AC50 in test [3] and in [9] were 27.5 µM (active) and 1.43 µM (active), respectively.

In the case of `CCCOc1sc(C(=O)N2CCC(c3cc(CN)ccc3F)CC2)c(C)c1Br`, the AC50 in test [1] is 6.22 µM (active); in test [2] it was 7.78 µM (active); in test [3] it was 5.11 µM (active); in test [4] it was 6.68 µM (active); in test [8], 8.64 µM (active); in test [10], 5.25 µM (active). Further, in test [9], the compound was classed as inactive.

With `COCC(C)OCC(C)O` (stereo not drawn), the outcome in [1], in [2], in test [3], in test [4] and in test [6] was inactive.

For `O=[N+]([O-])c1ccc(O)cc1`, the outcome in [1], in test [2], in test [3], in [4], in test [7] and in test [8] was inactive. For the same compound, the compound was classed as inactive in [5].

For the compound `CC(O)CO` (stereo not drawn), the outcome in test [1], in test [2], in test [3] and in test [4] was inactive.

Take `Cc1cc(CCN2CCN(c3nsc4ccccc34)CC2)cc2c1NC(=O)CC2(C)C`: the AC50 in [1] was 13 µM (active); in test [2], 20 µM (active); in test [3], 8.05 µM (active); in test [4] it was 33.9 µM (active). Further, the outcome in test [6], in [9] and in [5] was inactive.

For `CC#C[C@]1(O)CC[C@H]2[C@@H]3CCC4=CC(=O)CCC4=C3[C@@H](c3ccc(N(C)C)cc3)C[C@@]21C`, the result in test [1] and in [2] was inactive. Besides, the AC50 is 36.2 µM (active) in test [3] and 31.7 µM (active) in test [4].

Regarding `Oc1cc2ccccc2c2ccccc12`, the AC50 in [1] is 3.93 µM (active); in test [2] it was 9.87 µM (active); in test [3], 3.62 µM (active); in test [4], 9.94 µM (active); in [9], 5.31 µM (active); in test [8] it was 1.31 µM (active). The figures for the AC50 in test [10] and in [5] were 0.0278 µM (active) and 0.136 µM (active), respectively. The compound was called inactive in [7].

As to `OC1CCCCC1`, the outcome in [1], in [2], in [3] and in test [4] was inactive.

`CCCCCCCCCCCCCC[N+](C)(C)C`: the AC50 in test [1] is 4.69 µM (active); in test [2], 3.2 µM (active); in test [3] it was 0.539 µM (active); in test [4], 3.15 µM (active); in test [5], 3.64 µM (active).

Turning to `COc1ccc([N+](=O)[O-])cc1N`, the outcome in test [1], in [2], in test [3], in test [4] and in [8] was inactive. Besides, the AC50 in test [7] is 5.77 µM (active).

Consider `CC(C)(C)c1ccc(O)c(C(C)(C)C)c1`, for which the AC50 was 12.9 µM (active) in test [1], 20 µM (active) in test [2], 10.8 µM (active) in [3] and 16.6 µM (active) in test [4].

On to `Nc1cccc2c(N)cccc12`, for which the AC50 is 13.7 µM (active) in test [1]; 17.5 µM (active) in test [3]; 7.14 µM (active) in [8]; 3.06 µM (active) in test [10]; 3.62 µM (active) in [5]. Moreover, the result in test [2], in test [4] and in test [9] was inactive.

Consider `CN1CCC[C@H]1c1cccnc1`, for which the result in test [1], in [2], in [3] and in test [4] was inactive.

With `O=C(O)c1ccccc1C(c1ccc(O)cc1)c1ccc(O)cc1`, the outcome in test [1], in test [2], in test [3], in test [4] and in test [6] was inactive.

As to `CC(C)(C)c1cc(C(C)(C)C)c(O)c(C(C)(C)C)c1`, the outcome in test [1], in test [2], in [3] and in test [4] was inactive.

As to `O=C(OCCOCCOC(=O)c1ccccc1)c1ccccc1`, the result in test [1], in test [2], in [3], in [4] and in test [9] was inactive. For the same compound, the AC50 in test [10] is 1.71 µM (active).

As for `c1ccc2cc3c(ccc4ccccc43)cc2c1`, the outcome in test [1], in test [2], in test [3], in test [4], in test [6] and in test [9] was inactive.

With `CCCCCCCCCCCCN1CCCC1=O`, the AC50 in test [1] was 33 µM (active); in test [2], 20 µM (active); in [3], 36.3 µM (active); in test [4], 30.9 µM (active).

Regarding `Cc1oc(-c2ccccc2)nc1CCOc1ccc(C[C@H](Nc2ccccc2C(=O)c2ccccc2)C(=O)O)cc1`, the AC50 in test [1] was 28.9 µM (active); in test [2], 15.8 µM (active); in test [3], 19.3 µM (active); in test [4], 18.8 µM (active).
